Sampled rows, rich in hits. Any-hit rate of the full collection: about 5.2%.
Tau FP inhib = qHTS for Inhibitors of Tau Fibril Formation, Fluorescence Polarization; Microtubule-associated protein tau (Homo sapiens), P10636; K18 P301L tau heparin fibrillization, Alexa594 FP, 6 h; Potency, µM (series often up to 57.7 µM), hits mostly inhibitors; hit rate 0.39% among 280,000; also: nearly all actives have a fitted effect of over 55% in size
Target sequence (P10636 561-689 P618L limits assumed): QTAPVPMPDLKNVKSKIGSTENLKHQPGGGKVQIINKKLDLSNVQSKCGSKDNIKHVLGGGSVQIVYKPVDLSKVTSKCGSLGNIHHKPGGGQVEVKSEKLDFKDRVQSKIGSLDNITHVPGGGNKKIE
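FP of Alexa 594-tau after heparin (20 uM) induction. Substrate: human K18 P301L, 15 uM unlabeled, 0.24 uM labeled. Buffer 100 mM sodium acetate pH 7. 6 hr, 37 C.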
Coupling enz = qHTS Assay for Inhibitors of Fructose-1,6-bisphosphate Aldolase from Giardia Lamblia: Coupling assay counterscreen; activity change, negative = inhibition, % at 58.2 µM, hits read low; coupling enzyme system counterscreen, AmpLite Red fluorescence; AID 2472, 2010; hit rate 0.67% among 290,000; in the data active = activity change below about -30%
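Activity here indicates interference with the coupling reaction, not aldolase inhibition. Compounds at 57.5 uM final met coupling enzymes for 10 min at RT; substrate and AmpLite Red detection followed, with a 525/598 nm fluorescence read after 20 min.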
Sfp inh = qHTS Assay for Inhibitors of Bacillus subtilis Sfp phosphopantetheinyl transferase (PPTase); 4'-phosphopantetheinyl transferase ffp (Bacillus subtilis), Q9F4F7; Biochemical Sfp PPTase activity, qHTS; Potency, µM, hits mostly inhibitors; hit rate 3.5% among 310,000; AID 1490, 2009;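 also: the enzyme is Sfp with the accession as filed and its product quenches rhodamine fluorescence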
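Buffer: 50 mM Hepes-Na pH 7.6, 10 mM MgCl2, 0.01% Nonidet P-40, 0.01% BSA. Enzyme 15 nM, pre-exposed to compound 15 min; substrates then added and fluorescence change tracked over 30 min.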
Tau fluor counter = Counterscreen qHTS for Inhibitors of Tau Fibril Formation, Fluorescence Polarization; tau K18 P301L Alexa594 fluorescence, heparin fibrillization; Potency, µM (series often up to 57.7 µM); hit rate 0.93% among 280,000; AID 1463, 2008; also: nearly all actives have a fitted effect of over 55% in size
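Human tau K18 P301L (15 uM unlabeled, 0.24 uM Alexa 594-labeled) in 100 mM sodium acetate pH 7 with 20 uM heparin, 6 hr at 37 C. ThT 30 uM added, 1 hr ambient; Alexa 594 FP and total fluorescence read at 555/632 nm.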
Tau ThT inhib = qHTS for Inhibitors of Tau Fibril Formation, Thioflavin T Binding | Microtubule-associated protein tau (Homo sapiens), P10636 | recombinant tau K18 P301L, heparin-induced fibrillization, ThT fluorescence | Potency, µM (titrated, usually from 57.4 µM), usual class: inhibitors | hit rate 2.1% among 270,000 | AID 1460, 2008; also: nearly all actives have a fitted effect of over 55% in size
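Using a mix of unlabeled (15 uM) and Alexa 594-labeled (0.24 uM) tau K18 P301L, heparin-triggered fibrillization over 6 hr at 37 C was scored by ThT fluorescence.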
Numbers stand for hits; . = inactive; ? = inconclusive; / = no result given; [ ] = remark or other dose. Unless noted, calls follow the shape of the dose curve; as a rule, active = well fitted curve in the direction sought with a large enough effect; inconclusive = small, poorly fitted or top-dose-only effect, or another doubt; inactive = no such curve, though single readings can be large; an effect the other way counts as inactive or inconclusive.

SMILES	Tau FP inhib	Coupling enz	Sfp inh	Tau fluor counter	Tau ThT inhib
CC1CC(C)(C)CC2(C1)NC(=S)N(c1ccccc1)N2 (stereo not drawn)	.	.	?	.	.
COc1ccc(CNc2oc(/C=C/c3cccc(OC)c3)nc2C#N)cc1	?	/	/	6.3µM[quencher]	?
COc1ccccc1NC(=O)C1=C(C)Nc2nc(SCc3ccccc3)nn2C1c1cccs1 (stereo not drawn)	.	/	/	.	.
Cc1ccccc1NC(=O)c1c(C)oc2ccc(O)c(CN3CCCC(C)C3)c12 (stereo not drawn)	.	/	/	.	.
COc1cccc(/C=C/C(=O)Nc2ccc3nc(N4CCN(C)CC4)cc(C)c3c2)c1OC	.	/	/	8.9µM[quencher]	5µM
CCOC(=O)c1c(NC(=O)/C=C/c2ccc(OCC)cc2)sc(C(C)=O)c1C	.	/	/	.	.
COc1ccccc1-c1nn2c(C3COc4ccccc4O3)nnc2s1 (stereo not drawn)	.	.	20µM	.	?
CN1C(=O)/C(=C2/C=Cc3ccccc3N2CCCS(=O)(=O)O)SC1=S	.	.	.	.	25µM
O=C(Nc1ccccc1-c1nc2ccccc2[nH]1)c1ccc(S(=O)(=O)N2CCCCC2)cc1	13µM	.	.	?	.
O=C(CC1C(=O)N(c2ccc(F)cc2)C(=O)N1Cc1ccc2c(c1)OCO2)Nc1ccc(Cl)cc1 (stereo not drawn)	?	/	/	?	.
CN=C1S/C(=C\c2ccc(N3CCCC3)c(F)c2)C(=O)N1C	.	.	70.8µM	?	?
Cc1ccccc1C(=O)OCc1cc(=O)n2nc(C3CC3)sc2n1	.	/	/	.	?
COc1cc(C=Nc2cccc(C)c2)c(O)c([N+](=O)[O-])c1	.	.	.	.	7.9µM
COc1ccc(N=C2NC(=O)/C(=C/c3ccco3)S2)cc1	.	.	?	.	/
COC(=O)C1=C(C)N(Cc2ccc(OC)cc2)C(=O)/C1=C\c1ccco1	.	.	.	?	25µM
C/C(=N\Nc1nc2ccccc2[nH]1)c1ccc2c(c1)OCCO2	.	.	.	?	14.1µM
COCCCNS(=O)(=O)c1ccc(Oc2ncc(C(F)(F)F)cc2Cl)cc1	.	.	.	.	.
COc1ccc(NC(=O)c2sc3nc(-c4cccnc4)ccc3c2N)cc1	.	.	.	.	/
c1coc(-c2nc(-c3ccco3)c(-c3ccco3)nc2-c2ccco2)c1	11µM	.	35µM	?	7.9µM
Cc1ccc2oc(-c3ccc(Cl)c(NC(=O)c4ccc(-c5ccccc5[N+](=O)[O-])o4)c3)nc2c1	.	/	/	.	.
Cc1nc2c(O)cccc2c(=O)[nH]1	.	.	56.2µM	.	.
CC(=O)N1CCCc2cc(S(=O)(=O)N3CCCC(C(=O)N4CCN(c5ccccc5F)CC4)C3)ccc21 (stereo not drawn)	.	/	/	.	.
CCn1c(-c2ccco2)nc2ccccc21	.	.	40µM	.	.
COc1ccc(C(=O)NCCSc2c[nH]c3ccccc23)cc1OC	.	/	/	?	?
CN=c1scc(-c2ccc([N+](=O)[O-])cc2)n1/N=C/c1ccco1	.	.	.	.	3.5µM
SMILES	Tau FP inhib	Coupling enz	Sfp inh	Tau fluor counter	Tau ThT inhib
Oc1cc2c(cc1O)[C@H](c1ccccc1)CNCC2	.	.	79µM	.	?
O=C1/C(=C/c2ccco2)SC(=S)N1CCC(=O)N1CCCCC1CCO (stereo not drawn)	/	/	50µM	/	/
Cc1c(C)n(Cc2ccccc2)c2ccc(C(=O)NC(C)c3ccccc3)cc12 (stereo not drawn)	.	/	/	.	.
CCc1ccccc1N1CC(c2nnc(NC(=O)c3ccco3)s2)CC1=O (stereo not drawn)	.	/	/	.	.
COc1ccc(/C=C2/C(=O)N(c3cccc(F)c3)N=C2C)c(OC)c1	/	.	.	/	/
COc1cccc(Cn2c(=O)n(-c3cccc(Cl)c3C)c(=O)c3c4c(sc32)CN(C(C)=O)CC4)c1	.	/	/	.	.
CCc1ccc(-n2nc(C)c3c(C)cc(=O)n(CC(=O)Nc4ccc(C(C)=O)cc4)c32)cc1	.	/	/	.	.
COC(=O)COc1ccc(C(C2C(=O)CC(C)(C)CC2=O)C2C(=O)CC(C)(C)CC2=O)cc1	/	.	56µM	/	/
Cc1ccc(C)c(S(=O)(=O)NCC(c2ccco2)S(=O)(=O)c2ccc(F)cc2)c1 (stereo not drawn)	.	/	/	.	.
O=C(Nc1ccc2c(c1)OCCO2)c1cccc(Cl)c1	/	.	.	/	/
Cc1cccc(NC(=O)Cc2coc3ccc4ccccc4c23)n1	.	.	56µM	.	.
COc1cc([N+](=O)[O-])ccc1NC(=O)C1C2C=CC(C2)C1C(=O)O (stereo not drawn)	/	.	32µM	/	/
Cc1ncc(CO)c(/C=N/NC(=S)Nc2ccc(Cl)c(Cl)c2)c1O	.	.	50µM	25µM[quencher]	?
CCOCCOC(=O)C1=C(C)Nc2ccc(C)cc2S1	.	.	?	.	?
CCN(C(=O)c1cccn(Cc2cccc(Cl)c2)c1=O)c1ccccc1	.	/	/	.	.
Cc1ccc(NC(=O)CSc2nc(-c3ccco3)nc3cc(=O)[nH]n23)cc1C	.	/	/	.	?
CCOC(=O)c1c(C)nc(C)c(C(=O)OCC)c1-c1cccnc1	.	.	.	.	.
COc1ccc(NC(=O)CCc2nc3c(C)nn(-c4ccc(C)cc4)c3n(C)c2=O)c(OC)c1	.	/	/	.	.
CCN(CC)S(=O)(=O)c1cc(C(=O)Nc2cc(Cl)ccc2N2CCN(C)CC2)ccc1Cl	.	.	50µM	.	?
C/C=C/C=C\C(=O)Nc1cccc(C2=NOC3(C2)C[C@@H](C(N)=O)N(C(=O)c2cc([N+](=O)[O-])cc([N+](=O)[O-])c2)C3)c1 (stereo partly drawn)	.	.	50µM	.	.

Screening data from PubChem BioAssay.
